The values below come from PubChem BioAssay (NCI).

The panel holds about 83,000 compounds, 20% with a hit somewhere; the sample as a whole holds those more often.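 Activity criterion: percent growth below 10, measured after cells in 96-well plates were exposed to a single compound concentration for 48 hours.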 Values without a mark were called inactive. The source made the active and inactive calls.

The subject of the test is IGROV1 ovarian. The test can be described thus: NCI-60 one-dose screen, 48 h (100 = growth as untreated, 0 = no growth, -100 = all killed). Conditions: 10 µM unless noted. The protocol:
Growth inhibition of the IGROV1 human tumor cell line is measured as a screen for anti-cancer activity. Cells are grown in 96 well plates and exposed to the test compound for 48 hours. Compounds are tested at a single concentration, which is 10^-5 M for most compounds. The reported endpoint is percent growth (GI% or GIPRCNT), where numbers from 0 - 100% represent growth inhibition, and numbers from -100% - 0 represent cell death. For example, a value of 40 represents 60% growth inhibition. A value of 0 means no net growth occurred over the course of the experiment. A value of -40 indicates 40% of cells at the beginning of the experiment died by the end of the experiment. A value of -100 means all cells are dead at the end of the experiment.
NCI-60 Human Tumor Cell Lines Screen was performed using the standard one-dose NCI protocol, which is described in more detail at https://dtp.cancer.gov/discovery_development/nci-60/default.htm.
Compounds with GIPRCNT values below 10 were considered active. Activity score was based on GIPRCNT using the following formula: […]
Score is 0 for GIPRCNT values of 100 or above, 50 for GIPRCNT values of 0, and 100 for GIPRCNT values of -100.
Consider `COc1cc(-c2nc3cc(Cl)c(Cl)cc3[nH]2)ccc1OCc1nnc(-c2cccs2)o1`, for which the growth was 59.4%. As for `N#Cc1c(-c2cccc3ccccc23)cc(-c2cccc(OCC(=O)O)c2)[nH]c1=O`, the growth was 110%.

For `CCCCNC(=S)Nc1ccc(OCc2nc3ccccc3[nH]2)cc1`, the growth is 78.6%. In the case of `Cc1ccc(NC(=O)CN2CCN(c3ncnc4c3cnn4-c3ccccc3)CC2)cc1`, the growth is 81.3%. Turning to `CC(=O)Nc1cccc(-c2nc3cc(-c4ccc(O)cc4)ccc3n2C)c1`, the growth was 51.7%. On to `COc1ccc(/C=C2\C(=O)Nc3ccc(Cl)cc32)cc1OCc1ccccn1`, for which the growth was 45.5%. With `COc1ccc(C2=NN(c3ccccc3)C(c3ccc(OCc4ccccc4)c(OC)c3)C2)cc1OC` (stereo not given), the growth was 102%.

For the compound `C=C1CCC2C3(C)COC(c4cccs4)OC3CCC2(C)C1CC(Sc1ccccc1)C1=CCOC1=O` (stereo not given), the growth was 95.5%. With `CN(C)c1nc(NCCNS(=O)(=O)c2ccc(C(=O)/C=C/c3ccc(Cl)cc3)cc2)nc(Nc2ccc(F)cc2)n1` the figure was -49.6% (active); with `COc1ccc(C(SCCNCc2cc(N(C)C)ccn2)(c2ccccc2)c2ccccc2)cc1`, 11.4%. As to `CC(=O)Oc1ccc(/C=C/C(=O)N[C@@H](Cc2ccccc2)C(O)C(=O)NCc2ccccc2)cc1OC(C)=O` (stereo not given in full), the growth was 62.5%. With `Cc1cccc(NC(=O)[C@]23CCC(C)(C)CC2C2=CCC4[C@@]5(C)C[C@@H](O)[C@H](O)[C@@](C)(CO)C5CC[C@@]4(C)[C@]2(C)CC3)c1` (stereo not given in full), the growth is 35.6%. For the compound `CCCSc1nc(NCCc2c[nH]c3ccccc23)c(C#N)c(-c2ccc(F)cc2)n1`, the growth was 85.8%. Take `C#CCOc1cc(N(CC)CC)ccc1C(C(=O)NC(C)(C)C)N(C(=O)C1CCc2cc(F)ccc2O1)c1ccc(F)cc1` (stereo not given): the growth was 68.2%.

With `Cn1cc(-c2cc3nc(-c4cn(C)c5ncc(Br)cc45)cc(N)n3n2)c2ccccc21`, the growth is -23.8% (active).

Take `COc1cc2c(c(OC)c1OC)C(=O)CC(c1cccc(NC(=O)c3cccc(NC(=O)[C@H](C)NC(=O)OC(C)(C)C)c3)c1)O2` (stereo not given in full): the growth is 65.3%. `COc1cccc(-c2c(C#N)c(-c3ccc(Cl)cc3)nc3n[nH]c(-c4ccc(Cl)cc4)c23)c1`: the growth was 65.2%. Take `Cn1cc(-c2cc3nc(-c4cn(C)c5ncccc45)cc(N)n3n2)c2cc(Cl)ccc21`: the growth is -82.7% (active). Regarding `O=C(O)c1cccc(-c2ccc(/C=N/NC(=O)c3[nH]c4ccc(Br)cc4c3-c3ccccc3)o2)c1`, the growth was 85%. Regarding `Cc1cc(=O)oc2cc(OCCOc3ccc(/C=C/C(=O)Nc4ccccc4N)cc3)ccc12`, the growth is 38.7%. As for `O=C(/C=C/c1cccc(OCc2ccccc2)c1)c1nc2ccccc2[nH]1`, the figure is 60.3%. Turning to `COc1cc2oc(-c3cccc(C(=O)Nc4ccc(Cl)cc4)c3)cc(=O)c2c(OCC(=O)N[C@@H](Cc2ccccc2)C(=O)O)c1OC`, the growth was 98%. Consider `O=c1onc(-c2cc3ccccc3nc2Cl)n1-c1cccc2ccccc12`, for which the growth is 61.8%. Turning to `Cn1cc(-c2cc3nc(-c4c[nH]c5ccc(Cl)cc45)cc(N)n3n2)c2ccccc21`, the growth is -53.1% (active). For `CC12CC[C@@H]3[C@]4(C)COC(c5cn[nH]c5-c5cccc(Cl)c5)O[C@@H]4CC[C@@]3(C)[C@@H]1CC(C1=CCOC1=O)O2` (stereo not given in full), the growth is 49.8%. As for `CC(=O)N1CCN(Cc2ccc3c(NNC(=O)c4cnccn4)nc4cc(F)ccc4n23)CC1`, the growth was 28.2%.

With `CSc1ccc(NC(=O)c2ccc3nn(/C(C#N)=C/c4ccccn4)nc3c2)cc1`, the growth is -87.4% (active). For `N#Cc1c(-c2cccnc2)cc(-c2ccc3ccccc3c2)[nH]c1=O`, the growth is 97.6%. With `CC1(c2cc3cc(Br)ccc3oc2=O)NC(=O)c2c(/C=C/C(=O)OC3CC4CCC3(C)C4(C)C)cccc2N1` (stereo not given), the growth was 92.6%.

Take `CN(C)c1ccnc(NCCCSC(c2ccccc2)(c2ccccc2)c2ccccc2)c1`: the growth was 50.5%.

Regarding `C=C1CC[C@@H]2[C@]3(C)COC(c4cn[nH]c4-c4ccc(F)cc4)O[C@@H]3CC[C@@]2(C)[C@@H]1C/C=C1/C(=O)OCC1O` (stereo not given in full), the growth was -31.1% (active). Regarding `COc1ccc(C(=O)/C=C/c2ccc(Oc3nc(Nc4ccc(F)cc4)nc(N(C)C)n3)c(OC)c2)cc1`, the growth was 63.1%. On to `CSc1ccc(NC(=O)c2ccc3nnn(/C(C#N)=C/c4ccccn4)c3c2)cc1`, for which the growth is -76.7% (active). As to `C/C(=N\N=C\c1cc([N+](=O)[O-])ccc1Cl)c1ccc2c(c1)Nc1ccccc1S2`, the growth was 40%. Consider `Cn1cc(-c2cc(N)n3nc(-c4cn(C)c5ccccc45)cc3n2)c2cc(Cl)ccc21`, for which the growth was -4.76% (active).

As for `Nc1nc(-c2ccccc2)c(N=Nc2ccc(Cl)cc2[N+](=O)[O-])s1`, the growth is 80.5%. Regarding `COc1ccc(C(=O)/C=C/c2cccnc2)cc1S(N)(=O)=O`, the growth was 59.5%.

In the case of `CC(=O)OC[C@@]1(C)C2CC[C@]3(C)C(CC=C4C5CC(C)(C)CC[C@]5(C(=O)Nc5cccc(C)c5)CC[C@]43C)[C@@]2(C)C[C@@H](OC(C)=O)[C@@H]1OC(C)=O` (stereo not given in full), the growth is 61.8%. In the case of `CC(C)c1ccc2c(N)c(C(=O)Nc3ccc(C(F)(F)F)cn3)sc2n1`, the growth is 81.2%. With `O=C1/C(=C/C2=Cc3ccccc3OC2)SC(=S)N1c1ccccc1F`, the growth was 103%.
